# In PubChem BioAssay (EPA / NIEHS):
# “And” between values parts separate entries of the source, which are not always exact repeats. Equal values may be shown once. Inconclusive results are not listed. Some compounds were tested as several samples or in several runs, with calls that do not always agree. The source made the active and inactive calls. How the source made its calls, unless noted: active means hit-call score of the fitted dose curve at least 0.9, where 1 is the maximum; inactive means score below 0.9.
# How the values were obtained:
# [1] = ATG_Oct_MLP_CIS: Attagene CIS-FACTORIAL HepG2 Assay for human Octamer-Binding Transcription Factor (Oct) (AID 2282993); conditions: HepG2 Attagene cis-factorial Oct reporter, mRNA; actives raise or lower the signal
# In short: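 Read-out: reporter mRNA via RT-PCR plus capillary electrophoresis of 6-FAM-labelled fragments. Transiently transfected HepG2, 24 h exposure, endogenous TF activity on cis elements. Gain or loss of signal fitted relative to DMSO.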
# [2] = biological target: Cellular tumor antigen p53 (Homo sapiens) (UniProt P04637); test: ATG_p53_CIS: Attagene CIS-FACTORIAL HepG2 Assay for human p53 Transcription Factor (AID 2282994); conditions: HepG2 p53 cis-element reporter, Attagene mRNA; actives raise or lower the signal
# Sequence of Cellular tumor antigen p53 (Homo sapiens) (P04637 whole entry, looked up): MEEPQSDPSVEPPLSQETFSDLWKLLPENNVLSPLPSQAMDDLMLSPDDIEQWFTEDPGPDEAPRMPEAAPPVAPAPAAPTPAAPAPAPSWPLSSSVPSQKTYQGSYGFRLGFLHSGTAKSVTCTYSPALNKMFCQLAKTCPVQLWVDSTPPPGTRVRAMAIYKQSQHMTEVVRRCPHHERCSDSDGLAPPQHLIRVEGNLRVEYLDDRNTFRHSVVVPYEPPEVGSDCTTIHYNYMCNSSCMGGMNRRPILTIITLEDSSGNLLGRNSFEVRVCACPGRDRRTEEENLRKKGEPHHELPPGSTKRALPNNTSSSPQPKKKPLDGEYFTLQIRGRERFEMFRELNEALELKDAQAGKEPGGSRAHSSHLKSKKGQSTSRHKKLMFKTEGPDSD
# In short: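 HepG2, transient MRTU transfection (cis promoter elements, endogenous TFs); 24 h dosing; RNA isolation, RT-PCR, 6-FAM primer extension, HpaI digest, CE fluorescence; bidirectional fit vs DMSO.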
# [3] = BSK_3C_uPAR: BioMAP Diversity Plus: 3C Assay for Urokinase-type plasminogen activator receptor (uPAR) Biomarker Activity (AID 2282998); conditions: BioMAP 3C HUVEC, uPAR biomarker ELISA; actives raise or lower the signal
# In short: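 HUVEC primary cells; 24 h post-dose; uPAR by ELISA; gain or loss of signal fitted bidirectionally vs DMSO baseline.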
# [4] = BSK_3C_VCAM1: BioMAP Diversity Plus: 3C Assay for Vascular cell adhesion molecule 1 (VCAM1) Biomarker Activity (AID 2282999); conditions: BioMAP 3C HUVEC, VCAM1 ELISA, cytokine-stimulated; actives raise or lower the signal
# In short: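 Human umbilical vein endothelial cells (3C system), biomarker read by ELISA 24 h after dosing; bidirectional fit against DMSO baseline. Cytotoxicity tracked by SRB total-protein staining in parallel cultures at biomarker time.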
# [5] = BSK_4H_Eotaxin3: BioMAP Diversity Plus: 4H Assay for Eotaxin 3 Biomarker Activity (AID 2283000); conditions: primary human endothelial cells (HUVEC); actives raise or lower the signal;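 on outcome: CCL26 protein level quantified by ELISA in parallel with SRB cytotoxicity check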
# In short: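 Endothelial primary cells (human umbilical vein) exposed to compound for 24 h. ELISA detection of Eotaxin-3.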
# [6] = biological target: human Peroxisome Proliferator-activated Receptor alpha (PPARa), PPARA (gene 5465) (UniProt Q07869); test: ATG_PPARa_TRANS: Attagene TRANS-FACTORIAL HepG2 Assay for human Peroxisome Proliferator-activated Receptor alpha (PPARa) (AID 2283001; active means hit-call score of the fitted dose curve at least 0.9, where 1 is the maximum;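 on AC50: potency for gain of reporter signal over DMSO so agonist or activator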)
# Sequence of human Peroxisome Proliferator-activated Receptor alpha (PPARa), PPARA (gene 5465) (Q07869 whole entry, looked up, the tested form may be a part): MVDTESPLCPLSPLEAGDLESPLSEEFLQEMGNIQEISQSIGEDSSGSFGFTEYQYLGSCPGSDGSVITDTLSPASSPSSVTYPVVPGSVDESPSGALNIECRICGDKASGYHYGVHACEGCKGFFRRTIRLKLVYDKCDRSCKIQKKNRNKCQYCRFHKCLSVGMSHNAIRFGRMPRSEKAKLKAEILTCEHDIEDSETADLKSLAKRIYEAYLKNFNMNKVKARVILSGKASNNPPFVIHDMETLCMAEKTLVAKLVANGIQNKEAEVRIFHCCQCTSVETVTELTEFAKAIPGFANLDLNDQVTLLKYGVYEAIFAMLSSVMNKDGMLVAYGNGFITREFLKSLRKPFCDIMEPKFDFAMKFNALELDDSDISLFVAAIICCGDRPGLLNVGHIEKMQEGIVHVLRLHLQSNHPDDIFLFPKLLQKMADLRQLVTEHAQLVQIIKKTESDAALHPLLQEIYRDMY
# In short: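 Measures transcriptional activity of an exogenous chimeric PPARa-Gal4 protein in transiently transfected HepG2 cells after 24 h dosing. Reporter mRNA quantified via RT-PCR and capillary electrophoresis; DMSO served as negative control.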
# [7] = biological target: human Peroxisome Proliferator-activated Receptor delta (PPARd), PPARD (gene 5467) (UniProt Q03181); test: ATG_PPARd_TRANS: Attagene TRANS-FACTORIAL HepG2 Assay for human Peroxisome Proliferator-activated Receptor delta (PPARd) (AID 2283002; active means hit-call score of the fitted dose curve at least 0.9, where 1 is the maximum)
# Sequence of human Peroxisome Proliferator-activated Receptor delta (PPARd), PPARD (gene 5467) (Q03181 whole entry, looked up, the tested form may be a part): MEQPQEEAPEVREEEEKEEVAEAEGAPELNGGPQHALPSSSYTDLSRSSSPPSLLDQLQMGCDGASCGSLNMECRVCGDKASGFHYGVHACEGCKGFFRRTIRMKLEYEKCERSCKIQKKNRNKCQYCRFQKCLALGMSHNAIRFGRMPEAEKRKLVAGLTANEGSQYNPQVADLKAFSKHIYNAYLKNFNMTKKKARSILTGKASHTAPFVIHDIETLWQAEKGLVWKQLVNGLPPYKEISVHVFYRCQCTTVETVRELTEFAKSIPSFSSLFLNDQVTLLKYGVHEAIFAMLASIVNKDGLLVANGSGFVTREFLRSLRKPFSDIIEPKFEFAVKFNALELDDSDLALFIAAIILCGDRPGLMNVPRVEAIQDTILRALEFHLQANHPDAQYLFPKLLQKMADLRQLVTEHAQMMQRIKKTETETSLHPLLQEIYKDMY
# In short: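 Read-out: reporter mRNA induction, quantified by fluorescent RT-PCR products resolved by capillary electrophoresis. Human HepG2 liver cells carried transiently transfected Gal4-UAS reporter constructs with chimeric NR-Gal4 fusions. Cells were dosed for 24 h; DMSO served as baseline.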
# [8] = read-out: Intercellular Adhesion Molecule 1 (ICAM1), ICAM1 (gene 3383); test: BSK_3C_ICAM1: BioMAP Diversity Plus: 3C Assay for Intercellular Adhesion Molecule 1 (ICAM1) Biomarker Activity (AID 2283003); conditions: primary human endothelial cells (HUVEC); actives raise or lower the signal
# In short: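 Human vascular endothelial primary cells, 3C conditions, 24 h treatment. ICAM-1 by ELISA.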
# [9] = biological target: human Retinoic Acid Receptor beta (RARb), RARB (gene 5915) (UniProt P10826); test: ATG_RARb_TRANS: Attagene TRANS-FACTORIAL HepG2 Assay for human Retinoic Acid Receptor beta (AID 2283004; active means hit-call score of the fitted dose curve at least 0.9, where 1 is the maximum)
# Sequence of human Retinoic Acid Receptor beta (RARb), RARB (gene 5915) (P10826 whole entry, looked up, the tested form may be a part): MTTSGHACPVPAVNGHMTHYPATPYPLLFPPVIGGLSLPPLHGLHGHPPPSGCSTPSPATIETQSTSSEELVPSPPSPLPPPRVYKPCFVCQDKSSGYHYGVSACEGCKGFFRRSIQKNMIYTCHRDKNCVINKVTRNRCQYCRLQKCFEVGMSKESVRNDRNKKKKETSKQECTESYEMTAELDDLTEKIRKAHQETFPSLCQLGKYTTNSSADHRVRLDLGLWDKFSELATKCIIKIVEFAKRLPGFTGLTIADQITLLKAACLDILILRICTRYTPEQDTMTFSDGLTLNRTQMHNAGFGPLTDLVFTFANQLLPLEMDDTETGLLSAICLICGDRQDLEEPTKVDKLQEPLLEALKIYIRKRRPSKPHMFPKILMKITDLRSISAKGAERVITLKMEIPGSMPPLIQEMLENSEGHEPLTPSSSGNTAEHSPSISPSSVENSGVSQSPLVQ
# In short: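 HepG2, transient MRTU transfection, NR–Gal4 chimera, 24 h treatment; RT-PCR plus CE fluorescence detection of reporter mRNA; gain of signal vs DMSO.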
# [10] = biological target: Retinoic acid receptor alpha (Homo sapiens) (UniProt P10276); test: ATG_RARa_TRANS: Attagene TRANS-FACTORIAL HepG2 Assay for human Retinoic Acid Receptor alpha (RARa) (AID 2283005; active means hit-call score of the fitted dose curve at least 0.9, where 1 is the maximum)
# In short: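 HepG2 transiently transfected with multiplex GAL4-UAS reporter units including a human RARa–GAL4 chimera; 24 h compound exposure. Reporter mRNA quantified by RT-PCR, 6-FAM labeling and capillary electrophoresis; gain of signal versus DMSO.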
# [11] = BSK_3C_Proliferation: Cell Proliferation Assessment in the BioMAP Diversity Plus: 3C Assay (AID 2283006); conditions: primary human endothelial cells (HUVEC);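 on AC50: potency may reflect either rise or fall in cell number versus DMSO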
# In short: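 Proliferation of human vascular endothelial primary cells after 48 h dosing, quantified as SRB-stained protein at 560 nm relative to DMSO.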
# [12] = biological target: Peroxisome proliferator-activated receptor gamma (Homo sapiens) (UniProt P37231); test: ATG_PPARg_TRANS: Attagene TRANS-FACTORIAL HepG2 Assay for human Peroxisome Proliferator-activated Receptor-gamma (PPARg) (AID 2283007; active means hit-call score of the fitted dose curve at least 0.9, where 1 is the maximum)
# In short: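 Multiplexed reporter transcription units in HepG2, 24 h dosing, reporter transcripts quantified by fluorescent RT-PCR and capillary electrophoresis. Increase over DMSO scored.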
# [13] = biological target: Nuclear receptor subfamily 1 group I member 2 (Homo sapiens) (UniProt O75469); test: ATG_PXR_TRANS: Attagene TRANS-FACTORIAL HepG2 Assay for human Pregnane X Receptor (PXR) (AID 2283008; active means hit-call score of the fitted dose curve at least 0.9, where 1 is the maximum)
# Sequence of Nuclear receptor subfamily 1 group I member 2 (Homo sapiens) (O75469 whole entry, looked up, the tested form may be a part): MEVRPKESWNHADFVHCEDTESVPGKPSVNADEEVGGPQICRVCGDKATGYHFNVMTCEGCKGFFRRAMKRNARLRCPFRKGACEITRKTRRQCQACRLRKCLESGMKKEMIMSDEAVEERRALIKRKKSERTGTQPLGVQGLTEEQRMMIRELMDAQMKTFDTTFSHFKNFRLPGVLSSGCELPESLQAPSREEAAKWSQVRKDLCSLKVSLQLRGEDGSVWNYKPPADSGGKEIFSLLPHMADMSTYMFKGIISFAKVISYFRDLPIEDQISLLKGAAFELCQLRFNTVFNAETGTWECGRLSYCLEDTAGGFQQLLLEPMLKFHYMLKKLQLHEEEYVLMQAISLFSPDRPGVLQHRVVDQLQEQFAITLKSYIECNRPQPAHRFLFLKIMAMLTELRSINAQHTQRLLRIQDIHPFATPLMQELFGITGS
# In short: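 Read-out is fluorescence of labelled reporter cDNA fragments separated by capillary electrophoresis after RT-PCR and HpaI digestion. Source: HepG2 cells carrying PXR-GAL4/UAS reporter constructs, treated 24 h; activity fitted upward relative to DMSO.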
# [14] = biological target: human Retinoic Acid Receptor gamma (RARg), RARG (gene 5916) (UniProt P13631); test: ATG_RARg_TRANS: Attagene TRANS-FACTORIAL HepG2 Assay for human Retinoic Acid Receptor gamma (RARg) (AID 2283009; active means hit-call score of the fitted dose curve at least 0.9, where 1 is the maximum)
# Sequence of human Retinoic Acid Receptor gamma (RARg), RARG (gene 5916) (P13631 whole entry, looked up, the tested form may be a part): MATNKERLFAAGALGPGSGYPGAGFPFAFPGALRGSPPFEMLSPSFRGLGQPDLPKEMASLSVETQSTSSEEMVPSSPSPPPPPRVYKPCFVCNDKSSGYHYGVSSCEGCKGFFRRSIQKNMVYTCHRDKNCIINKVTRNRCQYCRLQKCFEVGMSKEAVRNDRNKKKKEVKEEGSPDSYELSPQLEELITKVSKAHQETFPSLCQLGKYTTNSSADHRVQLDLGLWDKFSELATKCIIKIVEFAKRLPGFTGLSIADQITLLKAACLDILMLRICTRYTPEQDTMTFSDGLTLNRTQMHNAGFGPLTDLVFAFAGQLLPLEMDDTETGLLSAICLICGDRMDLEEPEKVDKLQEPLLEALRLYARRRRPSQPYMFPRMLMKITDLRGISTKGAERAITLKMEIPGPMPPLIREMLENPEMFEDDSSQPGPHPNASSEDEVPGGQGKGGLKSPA
# In short: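 HepG2, RARg-GAL4 TRANS system, 24 h exposure; reporter mRNA by RT-PCR + CE fluorescence; increase over DMSO.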
# [15] = biological target: human RAR-related Orphan Receptor beta (RORb), RORB (gene 6096) (UniProt Q92753); test: ATG_RORb_TRANS: Attagene TRANS-FACTORIAL HepG2 Assay for human RAR-related Orphan Receptor beta (RORb) (AID 2283010; active means hit-call score of the fitted dose curve at least 0.9, where 1 is the maximum)
# Sequence of human RAR-related Orphan Receptor beta (RORb), RORB (gene 6096) (Q92753 whole entry, looked up, the tested form may be a part): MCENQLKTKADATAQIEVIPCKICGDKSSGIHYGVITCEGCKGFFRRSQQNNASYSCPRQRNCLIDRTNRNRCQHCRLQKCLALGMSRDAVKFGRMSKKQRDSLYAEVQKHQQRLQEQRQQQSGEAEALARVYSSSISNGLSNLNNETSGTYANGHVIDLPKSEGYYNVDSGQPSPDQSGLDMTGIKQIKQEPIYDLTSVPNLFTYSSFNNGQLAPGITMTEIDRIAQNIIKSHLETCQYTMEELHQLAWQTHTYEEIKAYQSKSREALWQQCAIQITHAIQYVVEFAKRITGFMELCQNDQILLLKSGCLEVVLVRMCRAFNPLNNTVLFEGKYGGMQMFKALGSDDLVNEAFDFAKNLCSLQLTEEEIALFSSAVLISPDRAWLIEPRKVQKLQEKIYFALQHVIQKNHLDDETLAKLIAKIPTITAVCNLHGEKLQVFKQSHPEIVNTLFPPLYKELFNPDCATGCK
# In short: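 In this TRANS-format test, human HepG2 cells express chimeric NR-Gal4 fusion proteins driving GAL4-UAS reporters. After 24 h dosing, reporter transcripts are measured by fluorescent RT-PCR/capillary electrophoresis, with DMSO as negative control.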
# [16] = biological target: human RAR-related Orphan Receptor gamma (RORg), RORC (gene 6097) (UniProt P51449); test: ATG_RORg_TRANS: Attagene TRANS-FACTORIAL HepG2 Assay for human RAR-related Orphan Receptor gamma (RORg) (AID 2283011; active means hit-call score of the fitted dose curve at least 0.9, where 1 is the maximum)
# In short: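 Activity is scored as increase in GAL4-UAS reporter mRNA over DMSO, detected by fluorescent RT-PCR and capillary electrophoresis in HepG2 cells transiently expressing a RORg-Gal4 chimera, 24 h after dosing.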
# [17] = biological target: Retinoic acid receptor RXR-alpha (Homo sapiens) (UniProt P19793); test: ATG_RXRa_TRANS: Attagene TRANS-FACTORIAL HepG2 Assay for human Retinoid X Receptor alpha (RXRa) (AID 2283012; active means hit-call score of the fitted dose curve at least 0.9, where 1 is the maximum)
# Sequence of Retinoic acid receptor RXR-alpha (Homo sapiens) (P19793 whole entry, looked up, the tested form may be a part): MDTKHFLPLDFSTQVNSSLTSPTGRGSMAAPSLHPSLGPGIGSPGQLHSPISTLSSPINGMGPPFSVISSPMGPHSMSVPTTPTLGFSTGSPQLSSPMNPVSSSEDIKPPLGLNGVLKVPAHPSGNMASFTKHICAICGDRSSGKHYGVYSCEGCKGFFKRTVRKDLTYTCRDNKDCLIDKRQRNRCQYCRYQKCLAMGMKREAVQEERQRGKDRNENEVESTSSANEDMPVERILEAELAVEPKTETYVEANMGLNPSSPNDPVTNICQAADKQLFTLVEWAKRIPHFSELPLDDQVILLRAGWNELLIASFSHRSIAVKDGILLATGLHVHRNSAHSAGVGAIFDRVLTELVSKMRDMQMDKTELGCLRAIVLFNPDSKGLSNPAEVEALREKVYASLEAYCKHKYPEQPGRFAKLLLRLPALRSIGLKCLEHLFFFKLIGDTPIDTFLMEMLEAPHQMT
# In short: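 Cells (HepG2) carried transiently transfected GAL4-responsive reporter units. Following a 24 h chemical incubation, reporter mRNA induction was read via RT-PCR fragment analysis; DMSO served as negative control and baseline.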
# [18] = biological target: human Retinoid X Receptor beta (RXRb), RXRB (gene 6257) (UniProt P28702); test: ATG_RXRb_TRANS: Attagene TRANS-FACTORIAL HepG2 Assay for human Retinoid X Receptor beta (RXRb) (AID 2283013; active means hit-call score of the fitted dose curve at least 0.9, where 1 is the maximum)
# Sequence of human Retinoid X Receptor beta (RXRb), RXRB (gene 6257) (P28702 whole entry, looked up): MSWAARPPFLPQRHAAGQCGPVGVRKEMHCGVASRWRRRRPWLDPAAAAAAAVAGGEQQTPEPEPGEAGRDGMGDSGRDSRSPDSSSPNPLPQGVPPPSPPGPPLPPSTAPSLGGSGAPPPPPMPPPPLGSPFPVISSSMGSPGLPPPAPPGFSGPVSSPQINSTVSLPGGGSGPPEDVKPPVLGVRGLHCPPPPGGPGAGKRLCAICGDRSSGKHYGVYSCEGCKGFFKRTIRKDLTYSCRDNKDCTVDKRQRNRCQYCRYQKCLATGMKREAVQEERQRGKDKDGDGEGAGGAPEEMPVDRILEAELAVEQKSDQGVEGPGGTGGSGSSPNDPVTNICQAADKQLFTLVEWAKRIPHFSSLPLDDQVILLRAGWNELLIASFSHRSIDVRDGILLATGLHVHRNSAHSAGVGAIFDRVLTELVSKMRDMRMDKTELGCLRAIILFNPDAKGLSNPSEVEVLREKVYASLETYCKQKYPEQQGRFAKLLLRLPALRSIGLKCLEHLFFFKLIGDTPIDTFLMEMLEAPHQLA
# In short: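 Multiplexed TRANS reporter assay in HepG2; 24 h dosing; reporter mRNA by RT-PCR/CE fluorescence; gain-of-signal relative to DMSO.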
# [19] = biological target: human Thyroid Receptor alpha (THRa1), THRA (gene 7067) (UniProt P10827); test: ATG_THRa1_TRANS: Attagene TRANS-FACTORIAL HepG2 Assay for human Thyroid Receptor alpha (THRa1) (AID 2283014; active means hit-call score of the fitted dose curve at least 0.9, where 1 is the maximum)
# Sequence of human Thyroid Receptor alpha (THRa1), THRA (gene 7067) (P10827 whole entry, looked up, the tested form may be a part): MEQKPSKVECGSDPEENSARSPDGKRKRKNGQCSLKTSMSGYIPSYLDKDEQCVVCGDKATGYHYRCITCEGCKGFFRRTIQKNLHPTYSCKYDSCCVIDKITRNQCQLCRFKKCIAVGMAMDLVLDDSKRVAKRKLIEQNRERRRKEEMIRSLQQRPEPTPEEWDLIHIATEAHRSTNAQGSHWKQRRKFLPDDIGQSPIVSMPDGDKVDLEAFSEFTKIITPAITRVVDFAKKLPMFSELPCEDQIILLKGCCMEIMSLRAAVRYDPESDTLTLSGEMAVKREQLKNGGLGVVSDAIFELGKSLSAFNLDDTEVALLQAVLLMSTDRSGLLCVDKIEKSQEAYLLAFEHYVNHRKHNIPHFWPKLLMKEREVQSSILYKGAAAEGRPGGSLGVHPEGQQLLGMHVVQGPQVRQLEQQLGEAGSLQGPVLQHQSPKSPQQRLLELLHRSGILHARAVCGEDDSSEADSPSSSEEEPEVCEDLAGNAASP
# In short: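 First, HepG2 cells receive multiple GAL4-UAS reporter units and the chimeric receptor. They are then dosed for 24 h, after which RNA is reverse-transcribed, amplified, labelled, HpaI-cut and sized by capillary electrophoresis; gain relative to DMSO is scored.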
# [20] = BSK_3C_TissueFactor: BioMAP Diversity Plus: 3C Assay for Tissue Factor Biomarker Activity (AID 2282997); conditions: BioMAP 3C HUVEC, tissue factor biomarker readout; actives raise or lower the signal
# In short: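 Values derive from bidirectional curve fitting against DMSO of Tissue Factor ELISA signals, taken 24 h after dosing primary human umbilical vein endothelial cells.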
smiles,measurement,setting,value
O=C(O)C(F)(F)C(F)(F)C(F)(F)C(F)(F)C(F)(F)C(F)(F)F,outcome,[1],inactive
same,outcome,[2],inactive
same,outcome,[3],inactive
same,outcome,[4],inactive
same,outcome,[5],inactive
same,AC50,[6],18.2 µM (active) and 20.7 µM (active)
same,outcome,[7],inactive
same,outcome,[8],inactive
same,outcome,[9],inactive
same,outcome,[10],inactive
same,outcome,[11],inactive
same,AC50,[12],65.4 µM (active) and 72.5 µM (active)
same,outcome,[12],inactive
same,outcome,[13],inactive
same,outcome,[14],inactive
same,outcome,[15],inactive
same,outcome,[16],inactive
same,outcome,[17],inactive
same,AC50,[18],51.7 µM (active) and 56.5 µM (active)
same,outcome,[18],inactive
same,outcome,[19],inactive
ClC1(Cl)C2(Cl)C3(Cl)C4(Cl)C(Cl)(Cl)C5(Cl)C3(Cl)C1(Cl)C5(Cl)C24Cl (centres undefined),outcome,[1],inactive
same,outcome,[2],inactive
same,outcome,[20],inactive
same,outcome,[3],inactive
same,outcome,[4],inactive
same,outcome,[5],inactive
same,outcome,[7],inactive
same,outcome,[8],inactive
same,outcome,[11],inactive
same,outcome,[13],inactive
same,outcome,[15],inactive
CC(C)CCCCCCOC(=O)c1ccccc1C(=O)OCCCCCCC(C)C,outcome,[1],inactive
same,outcome,[2],inactive
same,outcome,[3],inactive
same,outcome,[4],inactive
same,outcome,[5],inactive
same,outcome,[6],inactive
same,outcome,[7],inactive
same,outcome,[8],inactive
same,outcome,[11],inactive
same,AC50,[13],1.84 µM (active)
same,outcome,[15],inactive
CCOC(=O)/C=C(C)/C=C/C[C@@H](C)CCCC(C)C,AC50,[1],25 µM (active)
same,outcome,[2],inactive
same,AC50,[20],15.6 µM (active)
same,AC50,[3],33.1 µM (active)
same,AC50,[4],26.6 µM (active)
same,AC50,[5],30 µM (active)
same,AC50,[6],64.9 µM (active)
same,outcome,[7],inactive
same,AC50,[8],30.2 µM (active)
same,AC50,[11],20 µM (active)
same,AC50,[12],1.56 µM (active)
same,AC50,[13],5.32 µM (active)
same,outcome,[17],inactive
same,AC50,[18],26.9 µM (active)
CCC(=O)C(CC(C)N(C)C)(c1ccccc1)c1ccccc1 (centres undefined),outcome,[1],inactive
same,AC50,[2],48.9 µM (active)
same,outcome,[3],inactive
same,outcome,[4],inactive
same,outcome,[5],inactive
same,outcome,[6],inactive
same,outcome,[8],inactive
same,outcome,[11],inactive
same,outcome,[12],inactive
same,outcome,[13],inactive
same,outcome,[14],inactive
same,outcome,[17],inactive
same,outcome,[18],inactive
same,outcome,[19],inactive
O=[N+]([O-])c1ccc(O)c([N+](=O)[O-])c1,outcome,[1],inactive
same,outcome,[2],inactive
same,outcome,[20],inactive
same,outcome,[3],inactive
same,outcome,[4],inactive
same,outcome,[5],inactive
same,outcome,[8],inactive
same,outcome,[9],inactive
same,outcome,[10],inactive
same,outcome,[11],inactive
same,outcome,[12],inactive
same,outcome,[17],inactive
same,outcome,[19],inactive
Oc1cccc2cccnc12,AC50,[1],167 µM (active)
same,outcome,[1],inactive
same,outcome,[20],inactive
same,outcome,[3],inactive
same,AC50,[4],10.4 µM (active)
same,AC50,[5],2.69 µM (active)
same,outcome,[6],inactive
same,outcome,[7],inactive
same,outcome,[8],inactive
same,AC50,[11],4.78 µM (active)
same,outcome,[12],inactive
same,outcome,[13],inactive
same,outcome,[15],inactive
same,outcome,[17],inactive
same,outcome,[19],inactive
